Compound activity (PubChem)
LGR2 antag = blocks bursicon-induced cAMP signaling via Drosophila LGR2 | 0.35% of 380,000 active | HEK293 LGR2, CRE-luciferase, bursicon-stimulated, 4 h | inhibition, % at 9.99 µM | AID 720647;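 active = drop in luminescence signal, shown as inhibition above about 50% in the replicate tests, limit read from the data, passing the limit was not always enough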;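 also: agonist challenge used bursicon conditioned medium at about half maximal strength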
EWS-Fli inh = inhibitors of EWS/Fli oncoprotein transcriptional activity; A673 NR0B1-luciferase reporter, viability-normalised; inhibition, % at 12.6 µM; 0.67% of 350,000 active; AID 651661;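 active = mean inhibition of at least 50% after viability correction, with every replicate also passing that limit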;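 also: firefly luciferase signal divided by Alamar Blue viability fluorescence both relative to DMSO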
TWEAK Fn14 block = blocks TWEAK-Fn14 interaction in a reporter cell assay; TWEAK-stimulated Fn14 reporter cells, luciferase luminescence, 8 h; inhibition, % at 10 µM; 2% of 360,000 active; AID 1159606; in the data active = inhibition above about 50%
CF NFkB block = blocks PAF-induced NF-kB reporter in cystic fibrosis cells; KKLEB NF-kB-GFP reporter, GFP fluorescence overnight; inhibition, % at 5 µM; 0.86% of 360,000 active;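 active = at least 50% inhibition at 5 µM, scaled per plate between neutral and stimulator controls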;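 also: PAF is a Pseudomonas aeruginosa culture filtrate used as stimulus; plate controls were PAF-stimulated DMSO wells for no effect and unstimulated DMSO wells for full effect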
KKLEB tox = reduces viability of KKLEB cystic fibrosis airway cells; 0.36% of 360,000 active; AID 602141; KKLEB CF airway cells viability, ATPlite luminescence, overnight; hits give low values; cells stimulated with P. aeruginosa culture filtrate; activity change (cytotoxicity), % at 5 µM;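 active = corrected activity change at or below -50% at 5 µM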
TROY signal inh = inhibitors of TROY-dependent NF-kB signaling. 0.98% of 360,000 active. AID 1347056. inhibition, % at 10 µM. Q293 LMP1-TROYcd NF-kB luciferase reporter, 4 h;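 active = compounds whose plate-normalised and pattern-corrected inhibition of the luciferase reporter signal at the single screening dose is 50% or more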
* hit, by the source's call; x = no result given. Shown are actives, neighbours in structure and some others; about 2.6% of the full set was active somewhere.

SMILES	LGR2 antag	EWS-Fli inh	TWEAK Fn14 block	CF NFkB block	KKLEB tox	TROY signal inh
CO[C@@H]1CN(C)C(=O)c2ccc(NC(=O)C3CCOCC3)cc2OC[C@@H](C)N(C(C)=O)C[C@@H]1C	6	-6	x	x	x	x
CCCNC(=O)c1ccc(-c2nc3ccccc3s2)s1	x	x	52*	-39	-50	x
CN(C)c1cccc(C(=O)N/N=C/c2ccccc2F)c1	86*	-45	89*	-16	-5	56*
Cc1cccc(NS(=O)(=O)c2cc(C(=O)OC(C)C(=O)NCc3ccc4c(c3)OCO4)ccc2C)c1 (stereo unspecified)	16	-4	53*	6	-3	29
CNc1ccc(C(=O)OCC(=O)NC(=O)NC2CCCCC2)cc1[N+](=O)[O-]	-8	-4	-4	-1	-7	5
COc1ccc2cc3cc(C(=O)Nc4cc(OC)c(OC)c(OC)c4)oc3nc2c1	x	x	63*	3	-5	26
COc1ccccc1CNS(=O)(=O)c1ccc(-c2cnc(C3CC3)o2)cc1	14	61*	5	24	-17	22
C[C@H]1CN([C@@H](C)CO)C(=O)c2cccc(NC(=O)c3ccc(-c4nccs4)cc3)c2O[C@H]1CN(C)Cc1ccc2c(c1)OCO2	16	13	x	x	x	x
C=CCn1c(-c2ccccc2)nc(=S)c2c1CC(C)(C)OC2	x	x	-3	-7	6	-1
COc1ccc(S(=O)(=O)N(C)C[C@H]2Oc3ccc(NC(=O)c4ccncc4)cc3CC(=O)N([C@H](C)CO)C[C@H]2C)cc1	-5	-3	x	x	x	x
COc1ccc(S(=O)(=O)N2CCN(C(=O)c3ccc([N+](=O)[O-])o3)CC2)cc1	-12	10	-7	3	4	-26
C[C@H](CO)N1C[C@H](C)[C@H](CN(C)S(=O)(=O)c2cccs2)Oc2c(NC(=O)Nc3ccccc3)cccc2C1=O	7	-1	x	x	x	x
CCC(CO)Nc1ncnc2c1cnn2-c1ccc(OC)cc1 (stereo unspecified)	-4	-35	54*	-9	-2	39
COc1cccc(NC(=O)c2cc(-c3ccco3)nc3ccccc23)c1	-4	-7	3	-17	4	2
O=C(c1n[nH]c(=O)c2ccccc12)N1CCOCC1	x	x	57*	-9	0	x
COc1cc(-c2noc(C)c2C(=O)NCCc2c[nH]c3ccccc23)cc(OC)c1OC	-15	17	-5	-3	-2	19
Cc1cc(Br)ccc1NC(=O)CN(C)C(=O)c1cc(S(=O)(=O)N(C)C)ccc1N1CCCC1	1	x	88*	4	-2	-5
COCCNC(=O)C[C@@H]1C[C@H]2c3cc(NS(=O)(=O)c4ccccc4)ccc3O[C@H]2[C@@H](CO)O1	16	2	x	x	x	x
CCCC#Cc1cnc2c(c1)C(=O)N([C@H](C)CO)C[C@H](C)[C@@H](CN(C)C(=O)c1ccc(F)cc1)O2	11	6	x	x	x	x
COc1ccc(S(=O)(=O)N2CCOCC2)cc1NC(=O)COC(=O)C1COc2ccccc2O1 (stereo unspecified)	8	5	43	2	-7	69*
CC(=O)NNc1ncnc2c1cnn2-c1ccc(C)c(Cl)c1	-29	-25	73*	-2	-4	61*
O=C(Nc1ccccc1)Nc1ccccc1C(=O)NCc1ccccc1	x	x	14	3	-6	-34
CCC(=O)N1C[C@@H](C)[C@@H](OC)CN(C)C(=O)c2cc(NC(=O)c3ccc(F)cc3)ccc2OC[C@@H]1C	-3	-5	x	x	x	x
COc1ccc(-c2sc3cc4c(cc3c2-c2ccc(OCCN3CCCCC3)cc2)OCO4)cc1	x	x	-30	72*	-78*	-4
O=C(N[C@H](Cc1ccccc1)C(=O)N1CCN(c2ccc(Cl)cn2)CC1)[C@H]1O[C@@H](n2ccc(=O)[nH]c2=O)[C@H](O)[C@@H]1O	-8	-6	x	x	x	x
C=C1C(=O)c2sccc2C(c2ccc(OC)c(OC)c2)C1COC(C)=O (stereo unspecified)	106*	77*	100*	84*	-92*	69*
CN(C)CCCN(C(=O)c1ccc(Cl)s1)c1nc2cc3c(cc2s1)OCO3	4	57*	-4	3	4	-54
O=C(N[C@H]1C=C[C@@H](CC(=O)N2CCOCC2)O[C@H]1CO)c1cccc(F)c1	-4	-3	x	x	x	x
Cc1cccc(N/C=C/C(=O)c2cccs2)c1C	70*	x	58*	-10	-34	-18
CN1CCN(C(=O)C[C@H]2CC[C@H]3[C@H](COc4ccc(NC(=O)c5ccc(F)c(F)c5)cc4C(=O)N3C)O2)CC1	-6	2	x	x	x	x
